# Source: PubChem BioAssay AID504332 (National Center for Advancing Translational Sciences (NCATS), 2011)
# Screen size: about 350,000 compounds; about 31,000 (8.9%) were called active. About 15% were inconclusive and are not listed. Calls come from the whole dose curve; as a rule, active = well fitted inhibition curve with a large enough effect; inconclusive = small, poorly fitted or top-dose-only effect; inactive = no such curve, though single readings can be large or run the other way. This excerpt belongs to a sample that is enriched for actives.
# Biological target: Histone-lysine N-methyltransferase EHMT2 (Homo sapiens) (UniProt Q96KQ7)
# Sequence (Q96KQ7 913-1193 limits assumed): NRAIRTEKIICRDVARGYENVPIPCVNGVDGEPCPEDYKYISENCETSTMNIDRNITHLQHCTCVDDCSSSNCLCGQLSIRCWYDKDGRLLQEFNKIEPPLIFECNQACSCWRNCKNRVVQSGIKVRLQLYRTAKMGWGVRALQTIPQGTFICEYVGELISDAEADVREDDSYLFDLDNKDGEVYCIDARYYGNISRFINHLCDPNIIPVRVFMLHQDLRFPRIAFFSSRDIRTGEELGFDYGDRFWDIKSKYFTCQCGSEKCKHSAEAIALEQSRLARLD
# Experiment: qHTS Assay for Inhibitors of Histone Lysine Methyltransferase G9a; note: nearly all actives have a fitted effect of over 75% in size
# Conditions: G9a H3K9 monomethylation, AlphaScreen, 2 h; series mostly up to 59 µM; activity, negative = inhibition: at the top concentration
# Text: Methylated lysines, on the N-terminal tails of histone proteins serve as epigenetic markers to recruit factors that can then modify local chromatin structure to lead to functional consequences. G9a and other members of the SUV39 family of the SET domain-containing superfamily of histone lysine methyltransferases (HMT) have been identified to specifically methylate Lys9 of histone H3 (H3K9). G9a catalyzes the mono- and di-methylation of H3K9 in mammalian euchromatic regions, where the resulting H3K9me2 is indicative of transcriptional repression. […] The inhibition of G9a will result in transcriptional activation and work synergistically with DNA methyltransferase and histone deacetylase inhibitors, to kill cancer cells. This qHTS assay for identification of G9a inhibitors is a chemiluminescence based AlphaScreen (PerkinElmer). Methylation of biotinylated-histone peptide is measured through specific antibody-based detection, in conjunction with streptavidin-coated donor and anti-IgG antibody-coated acceptor beads. The method is particularly well suited for detection of inhibitors acting by the desired histone peptide competitive mechanism and is applicable to testing other HMTs. Although AlphaScreen has significant advantages with its utility in a variety of epigenetic target assays, the primary screening data provided in this deposition should be used with caution due to the prevalence of screening artifacts. An AlphaScreen counterscreen is highly recommended to be run against any putative actives to eliminate non specific artifacts. Alternatively, one can use other AlphaScreen assays in PubChem to filter out promiscuous hits. Quinn et al. A chemiluminescence-based method for identification of histone lysine methyltransferase inhibitors. Mol Biosyst 6(5): 782-8. 2010. PMID: 20567762 [2] Baell,Holloway. New substructure filters for removal of pan assay interference compounds (PAINS) from screening libraries and for their exclusion in bioassays. J Med Chem. 53(7):2719-40. 2010. PMID: 20131845 NIH Molecular Libraries Probe Production Network [MLPCN] NIH Chemical Genomics Center [NCGC] Structural Genomics Consortium (SGC) NIH Grant: 5U54 MH084681-02
# To each well of a 1,536w plate, 2ul of HMT enzyme (final 20nM) were added, using a nanoliter dispenser. The G9a- and GLP-inhibitor BIX-01294 (CID: 25150857) are used as an intraplate control, with a 16-point titration in duplicate. A Kalypsys pin-tool transferred 23nl of library compound solution in DMSO to each well. Following a 15 min incubation of enzyme with compounds at room temperature, 1ul mixture of b-H3K9 peptide substrate (final 500nM) and SAM cofactor (final 20uM) were added. Reactions were allowed to proceed at room temperature for 2 hours. Methylated b-H3K9 peptide product was detected with 0.5 ug/mL rabbit polyclonal anti-monomethyl histone H3K9 antibody (Abcam Inc., Cambridge, MA) and 20 ug/mL each streptavidin-coated donor and anti-rabbit IgG acceptor AlphaScreen beads. Antibody and beads were added in a 1ul dispense, for a final volume of 4ul, and plates were incubated, protected from the light, for 10 min at room temperature. Microplates were then read on an EnVision multilabel plate reader using the 1,536 plate HTS AlphaScreen aperture (excitation time 80 ms, measurement time 240 ms).
# % is set by controls: 0 for no effect and ±100 for the full control effect; potency is the fitted concentration of half-maximal effect.
Compound,Potency,"activity, negative = inhibition"
COc1cc2nc(SCc3ccc(F)cc3)n3nc(CCn4c(C)nc5ccccc54)nc3c2cc1OC,,-27.3% (inactive)
Cc1ccc(CCNC(=O)c2ccc(CS(=O)(=O)Cc3cccc(C)c3)o2)cc1,,9.17% (inactive)
Cc1ccc(C)c(-n2ccnc2SCC(N)=O)c1,,23.6% [at 12.7 µM] (inactive)
CCN(C(=O)COC(=O)c1sccc1C)c1c(N)n(Cc2ccccc2)c(=O)[nH]c1=O,,4.77% [at 0.501 µM] (inactive)
Cc1ccc(Cn2ccc(NC(=O)C3C4CCC(C4)C3C(=O)O)n2)cc1 (configuration not stated),56.2 µM (active),
Cc1nnc(NC(=O)Nc2ccc(Cl)c(Cl)c2)s1,,-0.92% (inactive)
O=C(c1cc2cc(F)ccc2[nH]1)N1CCN(c2ccc(F)cc2)CC1,,-8.91% [at 102 µM] (inactive)
CNc1ccc(SC#N)cc1,44.7 µM (active),
Cc1nc2c(c(C)nn2-c2ccccc2)c(C)c1CCC(=O)NCCc1ccc(Cl)cc1,,13.2% (inactive)
CCCn1c2ccccc2c2cnn(CC(=O)N3CCCC(C(=O)OCC)C3)c(=O)c21 (configuration not stated),,-2.52% (inactive)
O=C(c1ccccc1F)N1CCN(S(=O)(=O)c2ccc(Br)cc2)CC1,,27% [at 102 µM] (inactive)
CCOC(=O)CSc1nnc(NC(=O)C2CC(=O)N(c3ccc(F)cc3)C2)s1 (configuration not stated),63.1 µM (active),
Cn1c(-c2ccco2)nc2cc3ccccc3cc21,,8.95% [at 0.0925 µM] (inactive)
CS(=O)(=O)N(CC(=O)Nc1ccc(F)cc1F)c1cccc([N+](=O)[O-])c1,,1.69% (inactive)
CCOc1ccc(NC(=O)COc2ccc(C(=O)N3CCC(C(N)=O)CC3)cc2OC)cc1,,4.45% [at 0.501 µM] (inactive)
O=C(CC1Nc2ccccc2NC1=O)Nc1ccccc1NC(=O)CC1Nc2ccccc2NC1=O (configuration not stated),,-46.1% [at 102 µM] (inactive)
CCCCCCn1nnc2sc(-c3ccccc3)cc2c1=O,,51.4% (inactive)
COc1ccc(C)cc1N(C)C(=O)c1c(C)oc2ncnc(N3CCOCC3)c12,,-0.219% (inactive)
Cc1ccc(-c2nn(-c3ccc(F)cc3)cc2C(=O)NCC(c2cccs2)N2CCOCC2)cc1 (configuration not stated),,6.67% [at 102 µM] (inactive)
O=C(CN1CCSCC1)N/N=C/c1ccc(Cl)cc1,11.2 µM (active),
CCn1cc(C(=O)N2CCN(c3cc(Cl)ccc3C)CC2)c(=O)c2cc(S(=O)(=O)N3CCCC3)ccc21,,-29.3% (inactive)
CCOC(=O)c1c(NC(=O)C2CC=CCC2C(=O)O)sc(C)c1CC (configuration not stated),,-8.47% [at 102 µM] (inactive)
Cc1ccc(S(=O)(=O)NCCC(=O)OCC(=O)N(C)c2ccccc2)cc1,,-8.16% [at 102 µM] (inactive)
Cn1c(=O)c2c(SCC(=O)N3CCc4ccccc43)nc(-c3ccc(Cl)cc3)nc2n(C)c1=O,,0.591% (inactive)
C=CCN1CN(S(=O)(=O)c2ccc(OC)cc2)c2nc3ccccc3nc21,7.08 µM (active),

Compound,Potency,"activity, negative = inhibition"
CCOC(=O)c1c(CNCc2ccccc2F)c2sc(C)cc2n1C,,12% [at 12.7 µM] (inactive)
O=C(Nc1nc(-c2ccncc2)cs1)C1COc2ccccc2O1 (configuration not stated),2.24 µM (active),
CCN(CC)CCn1cnc2c1c(=O)[nH]c(=O)n2Cc1ccccc1,,20.1% [at 2.33 µM] (inactive)
CCOc1cccc2cc(C(=O)OCC(=O)Nc3c(C)cccc3CC)c(=O)oc12,44.7 µM (active),
Cc1nc(CN(C)C(=O)CC2C(=O)NCCN2Cc2ccc(F)cc2)cs1 (configuration not stated),44.7 µM (active),
COc1ccc(CN2CCCCC2C)cc1OC (configuration not stated),,4.38% [at 102 µM] (inactive)
Cc1ccc(-n2c(=O)c3cccnc3n2CC(=O)NCc2ccc(F)cc2)cc1C,,5.6% (inactive)
Cc1ccc(C)c(Oc2c(C(F)(F)F)oc3c(CN4CCN(C)CC4)c(O)ccc3c2=O)c1,,-27.1% (inactive)
CCc1ccc2ncc3c(-c4ccc(C)cc4)nn(CC(=O)NCc4ccccc4)c3c2c1,,-1.45% (inactive)
CC1(C)N=C(SCc2ccccc2Cl)c2ccccc2N1,,58.5% (inactive)
CCOc1ccc(S(=O)(=O)NCCC(=O)NCC(C)(C)N2CCOCC2)cc1,,14% [at 0.501 µM] (inactive)
O=C(NCc1cccnc1)C(=O)NCC(c1cccnc1)N1CCN(c2ccccc2)CC1 (configuration not stated),,4.02% (inactive)
CN1c2ccc(Cl)cc2-c2nc(SCC(=O)Nc3cc(F)ccc3F)ncc2S1(=O)=O,,2.07% (inactive)
CC(=O)c1ccccc1NC(=O)C1CC(=O)N(c2ccc3c(c2)OCCO3)C1 (configuration not stated),,5.62% (inactive)
COc1ccc(CNC(=O)[C@H](Cc2c[nH]c3ccccc23)NC(C)=O)cc1OC,,-1.89% [at 102 µM] (inactive)
CNC(=S)NNC(=O)c1cccn(Cc2ccccc2)c1=O,,9.83% [at 102 µM] (inactive)
Cn1c(=O)c(=O)n(C)c2cc(S(=O)(=O)NCCc3ccccc3)ccc21,,29.1% [at 0.501 µM] (inactive)
CCOC(=O)C(Cc1ccccc1)NC(=O)CCc1c(C)nc2c(c(C)nn2-c2ccc(C)c(C)c2)c1C (configuration not stated),,1.4% (inactive)
Cc1cccc(N2CC(C(=O)Nc3ccccc3N3CCCC3)CC2=O)c1C (configuration not stated),70.8 µM (active),
CC(C)(C)c1ccc(S(=O)(=O)N2CCN(C(=O)c3cc(-c4ccc(Br)cc4)n[nH]3)CC2)cc1,,25.6% (inactive)
Cc1ccccc1N1CCN(S(=O)(=O)c2ccc3ccccc3c2)CC1,,14.6% [at 0.501 µM] (inactive)
CCCCC(CC)CNC(=O)C(=O)C1C(=O)Nc2ccccc21 (configuration not stated),44.7 µM (active),
Cc1cccc(NC(=S)Nc2ccc(Br)cc2)c1,,21.1% (inactive)
CSCCC(NC(=O)c1ccccc1)C(=O)N1CCN(Cc2ccc(Cl)cc2)CC1 (configuration not stated),,10.6% [at 0.501 µM] (inactive)
COc1ccc(CCNC(=O)CCC(=O)NC2CCCCC2)cc1OC,,31% [at 102 µM] (inactive)

Compound,Potency,"activity, negative = inhibition"
O=C(CSc1nc2[nH]ncc2c(=O)n1-c1ccccc1)N1CCCc2ccccc21,8.91 µM (active),
O=C(Nc1ccccc1C(=O)N1CCOCC1)c1ccc(Cl)cc1,,-23.7% [at 102 µM] (inactive)
COc1cc2c(=O)c(S(=O)(=O)c3ccc(C(C)C)cc3)cn(Cc3ccccc3C)c2cc1OC,,-33.9% (inactive)
CCN1CCN(C(c2cccnc2)c2cc(Cl)c3cccnc3c2O)CC1 (configuration not stated),1.12 µM (active),
O=C(CN1CCN(c2ccc(O)cc2)CC1)Nc1ccc(-c2ccccc2)cc1,11.2 µM (active),
COc1ccccc1CCNC(=O)c1c(C)nn(CC(C)C)c1Cl,,46.5% [at 102 µM] (inactive)
C[C@H](OC(=O)n1ccnc1)[C@@H]1O[C@@]2(C)CCC[C@@H]1O2,,9.09% [at 0.501 µM] (inactive)
O=C(Cn1nc(C(F)(F)F)c2c1CCCC2)Nc1ccc(Cl)cc1,,2.55% (inactive)
COc1cc2c(cc1OC)C(C(=O)Nc1cc(C)c(OC)c(C)c1)CC(=O)N2 (configuration not stated),,17.9% [at 102 µM] (inactive)
O=C(Cc1ccccc1)NC(=S)Nc1ccc(N2CCCCC2)cc1,7.94 µM (active),
COc1ccccc1NC(=O)C1=C(C)NC(=O)NC1c1ccc(C)s1 (configuration not stated),,-35.5% [at 102 µM] (inactive)
COc1cccc(CNS(=O)(=O)c2ccc3c(c2)CC(C)N3C(C)=O)c1 (configuration not stated),,3.98% [at 102 µM] (inactive)
CCN(c1ncnc2c1cnn2-c1ccc(C)cc1)C1CCCCC1,,6.18% (inactive)
Cc1ccc2nc(S(=O)(=O)O)[nH]c2c1,89.1 µM (active),
CCOC(=O)c1cc(-c2ccc(OC)c(S(=O)(=O)Nc3ccc(OC)cc3OC)c2)on1,,-24.5% (inactive)
CN1CCN(Cc2c(O)ccc3c2oc(=O)c2ccccc23)CC1,,-28% [at 2.33 µM] (inactive)
CN(CC(=O)Nc1cccc(F)c1)CC(=O)Nc1cccc([N+](=O)[O-])c1,,-15.7% (inactive)
O=C(C1CCN(C2CCN(Cc3cccc4c3OCO4)CC2)CC1)N1CCOCC1,,7.97% [at 102 µM] (inactive)
CCOC(=O)c1cc2c(=O)n3ccccc3nc2n(CCCOC)c1=NC(=O)C(C)Oc1ccccc1 (configuration not stated),,6.36% (inactive)
O=C(N/N=C/c1ccc2c(c1)OCO2)c1ccc(Cn2cc([N+](=O)[O-])cn2)o1,,-8.92% (inactive)
COC(=O)C1=C(C)N(c2ccc(Br)cc2)C(=O)/C1=C\c1ccco1,,-24.3% (inactive)
O=C(CN1CCN(S(=O)(=O)c2ccc(Cl)s2)CC1)N1CCCCC1,,18.1% [at 2.33 µM] (inactive)
O=S(=O)(c1ccc(SCc2ccc(Br)cc2)nc1)N1CCOCC1,,-2.71% [at 12.7 µM] (inactive)
COc1ccc(-c2cc(C(=O)N(C)Cc3ccccc3)c3ccccc3n2)cc1,,18.4% [at 102 µM] (inactive)
Cc1cc(C(=O)Nc2nnc(C3CC3)s2)c(C)s1,,11.4% [at 12.7 µM] (inactive)

Compound,Potency,"activity, negative = inhibition"
O=C(Cn1cnc2ccccc2c1=O)Nc1cccc(S(=O)(=O)N2CCCCC2)c1,,6.9% [at 102 µM] (inactive)
Cc1n[nH]c(=O)c2c(NC(=O)CSc3cc(Cl)ccc3Cl)oc(C)c12,,18.3% [at 2.33 µM] (inactive)
Cc1cccc(NS(=O)(=O)c2cccc(C(=O)NNC(=O)c3ccccc3O)c2)c1,,56.9% [at 12.7 µM] (inactive)
CCOc1ccc(NS(=O)(=O)c2ccc(C(=O)NC3CCN(Cc4ccccc4)CC3)cc2)cc1,,17.4% [at 2.33 µM] (inactive)
CCCNC(=O)c1onc(CSc2ccc(F)cc2)c1C(=O)NC(C)C,,20% [at 2.33 µM] (inactive)
CCc1cccc(C)c1NS(=O)(=O)c1ccc(-c2cc(C)no2)s1,,-1.34% (inactive)
CN(Cc1ccccc1)S(=O)(=O)c1ccc(F)c(C(=O)Nc2cccc(Cl)c2Cl)c1,,-8.99% (inactive)
Cc1ccc(C(=O)Nc2sc(Cc3ccc4c(c3)OCO4)c(C)c2C(N)=O)cc1,50.1 µM (active),
CCOC(=O)c1c(NC(=O)c2ccc(S(=O)(=O)N(CC)CC)cc2)sc2c1CCCCC2,,8.61% (inactive)
O=C(NCCCc1ccccc1)C1CCC(=O)N(CCc2ccc(Cl)cc2)C1 (configuration not stated),,-2.97% [at 12.7 µM] (inactive)
CCOC(=O)c1ccccc1NC(=O)COC(=O)C(Cc1c[nH]c2ccccc12)NC(C)=O (configuration not stated),,-26.2% [at 102 µM] (inactive)
O=S(=O)(c1ccccc1)N1CCC(c2ccccc2)CC1,,0.779% [at 2.33 µM] (inactive)
CCN1C(=O)c2cccc3c(S(=O)(=O)Nc4ccccc4O)ccc1c23,44.7 µM (active),
O=C(NCCS(=O)(=O)NCc1ccc(Cl)cc1)c1ccccc1,,-7.35% [at 102 µM] (inactive)
C[N+](C)(C)CCNC(=O)c1cc[n+](Cc2ccccc2)c(/C=N/O)c1,10 µM (active),
CCCCn1c(N)c(N(Cc2ccccc2OC)C(=O)COc2cc(C)ccc2Cl)c(=O)[nH]c1=O,,-35.7% [at 102 µM] (inactive)
Cc1ccc(C(=O)Nc2c(C(=O)NC(C)(C)C)oc3ccccc23)cc1,,10.2% (inactive)
CC1CCCCN1S(=O)(=O)c1ccc(F)c(C(=O)Nc2ccccc2C(F)(F)F)c1 (configuration not stated),,11.3% (inactive)
O=C(O)CCC(=O)NCc1ccc2[nH]c3c(c2c1)CCCC3,50.1 µM (active),
O=c1/c(=C/c2ccc(CNS(=O)(=O)c3ccccc3)o2)sc2n1CCN=2,39.8 µM (active),
CC1CCCCN1CC(=O)NCc1ccc2c(c1)OCO2 (configuration not stated),,8.12% [at 12.7 µM] (inactive)
CCS(=O)(=O)C1=NSC2=NC(=O)/C(=C\c3ccc(OS(=O)(=O)c4ccccc4)cc3)C(=N)N21,39.8 µM (active),
